Rows were chosen to be rich in hits. Some 7% of all compounds tested hit in one or more screens of this group.
ADAM10 inh: inhibitors of human ADAM10; O14672; hit rate 0.62% among 370,000; inhibition, % at 7 µM; recombinant ADAM10, EDANS/DABCYL FRET peptide cleavage, 3 h;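 active = inhibition above a per-campaign cutoff equal to the mean of compounds falling between control-based bounds plus 3 SD, cut at about 20% in these data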;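 also: 0% = DMSO wells while the 100% control is not disclosed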
Target sequence (O14672 214-748 limits assumed): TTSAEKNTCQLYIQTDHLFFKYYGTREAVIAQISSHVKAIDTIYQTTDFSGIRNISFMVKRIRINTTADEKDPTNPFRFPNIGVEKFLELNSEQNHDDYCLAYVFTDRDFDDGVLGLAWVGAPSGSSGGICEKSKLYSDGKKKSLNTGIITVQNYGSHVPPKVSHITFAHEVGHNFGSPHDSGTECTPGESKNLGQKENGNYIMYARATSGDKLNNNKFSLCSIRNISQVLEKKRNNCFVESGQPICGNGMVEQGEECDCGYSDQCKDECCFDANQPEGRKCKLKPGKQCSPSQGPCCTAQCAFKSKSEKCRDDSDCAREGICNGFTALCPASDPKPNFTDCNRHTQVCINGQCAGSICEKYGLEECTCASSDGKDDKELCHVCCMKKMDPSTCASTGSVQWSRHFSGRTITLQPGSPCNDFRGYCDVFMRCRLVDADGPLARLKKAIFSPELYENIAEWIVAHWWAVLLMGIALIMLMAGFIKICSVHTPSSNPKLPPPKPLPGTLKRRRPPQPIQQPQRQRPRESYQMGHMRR
proKLK7 act: activators of human kallikrein-7 zymogen; purified proKLK7, EDANS-DABCYL substrate fluorescence; 100% is mature enzyme control, 0% vehicle; activation, % at 7 µM; hit rate 0.9% among 370,000; AID 652039;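 active = activation above the mean of all tested compounds plus 3 SD, computed per campaign excluding outliers beyond control limits, cut at about 13% in these data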
rCAG RNA binder: molecules binding r(CAG) RNA repeats. r(CAG) RNA repeat, TO-PRO-1 dye displacement fluorescence. inhibition, % at 3 µM. hit rate 1.3% among 370,000;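 active = inhibition above the plate cutoff, the mean of all test compounds on that plate plus 3 SD, cut at about 35% in these data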;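 also: 0% = DMSO alone and 100% = 100 µM mitoxantrone as full dye displacement; higher means more dye released from RNA so lower well fluorescence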
AHR act: activates the human aryl hydrocarbon receptor; activation, % at 5 µM; hit rate 2.5% among 320,000; AHR-responsive luciferase reporter cells, luminescence; AID 2796; in the data active = activation above about 47%;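 also: 0% = vehicle wells and 100% = reference agonist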
NR3A LBD binder: modulators (binders) of human NR3A ligand-binding domain; NR3A LBD differential scanning fluorimetry, Tm shift; 0% = protein alone, 100% = glycine-bound protein; Tm shift relative to glycine control, % at 25 µM; hit rate 2.5% among 340,000; AID 1259313;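 active = melting temperature shift of at least 10% of the positive control shift, at one fixed dose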
ADAM17 inh: inhibitors of human ADAM17. P78536. recombinant ADAM17, EDANS/DABCYL FRET peptide cleavage. inhibition, % at 6.95 µM. hit rate 0.83% among 370,000;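 active = inhibition above the mean of compounds lying between control limits plus 3 SD, set per campaign, cut at about 8.5% in these data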;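 also: 0% = DMSO-only wells as the low control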
Numbers without * were called inactive; nt = no result given.

SMILES	ADAM10 inh	proKLK7 act	rCAG RNA binder	AHR act	NR3A LBD binder	ADAM17 inh
COC(=O)C1=C(C)N(Cc2cccc(C(F)(F)F)c2)C(=NCc2ccc(OC)cc2)NC1c1cccc(F)c1 (stereo not drawn)	-4.2	0.2	7.8	nt	nt	-2.4
CN(Cc1ccco1)C(=O)c1cccc2c1C(=O)N(Cc1cccnc1)C2	-4.4	-0.1	2.9	nt	nt	0.4
CCN(CCO)C1CC(=O)N(c2ccccc2C)C1=O (stereo not drawn)	nt	nt	nt	-0.6	-1.1	nt
O=C(C[n+]1cccc2ccccc21)c1ccc(Br)cc1	-20.7	-0.6	4.4	65.0*	0.5	-7.2
CC(C)(C)OC(=O)[C@H](Cc1ccccc1)NC(=O)c1ncn2c1c(=O)[nH]c1ccc(Br)cc12	-2.8	-1.1	2.3	nt	nt	-4.5
CCCCN(C)c1c2c(nc3ncnn13)CCCC2	2.0	0.5	0.9	nt	nt	1.7
CC(=O)Nc1ccc2[nH]c(C)cc(=O)c2c1	-69.1	-0.2	2.5	0.6	-1.0	-20.4
CC1=NN(c2ccccc2)C(=O)/C1=C/c1c(O)n(-c2ccc(F)cc2)[nH]c1=O	16.9	0.0	91.2*	21.0	11.2*	3.0
CCN(CC)c1ccc(NC(=O)c2cccc(C)c2)cc1S(=O)(=O)Nc1ccccc1OC	24.7*	-3.3	14.3	15.2	4.0	12.6*
CCOC(=O)CC[C@H]1CC[C@]2(CCCN(C(=O)c3ccccc3)C2)O1	-6.5	0.3	0.0	nt	nt	-1.0
CCN(CC)C(=O)c1[nH]cnc1C(=O)Nc1ccc(Cl)cc1	-0.1	0.2	1.8	74.7*	2.4	-3.0
CC(=O)Oc1c(I)cc(I)cc1C(=O)Nc1ccc(Cl)cc1	0.8	0.1	21.6	6.4	16.1*	-1.4
COc1ccc(NC(=O)Nc2ccc3c(c2)OCO3)c(C)c1	5.7	-0.3	1.8	67.2*	-12.8	-0.3
COc1ccc2sc(-c3ccc(SC)cc3)c(/C=C/c3ccc(OC)c(OC)c3)c2c1	-71.5	1.2	6.7	49.5*	-2.7	-17.8
Clc1ccc(Nc2nnc(-c3ccc4c(c3)OCO4)o2)cc1	-10.9	0.5	2.2	nt	nt	-0.2
Fc1ccc(-c2csc(/C=C/c3ccc4c(c3)OCO4)n2)cc1	-21.0	-0.4	-1.1	82.0*	-1.7	-7.5
COc1cccc(NC(=O)Nc2c(-c3ccc(C(F)(F)F)cc3)nc3ncccn23)c1	-86.0	0.3	6.6	nt	nt	-24.5
COc1cccc(CNC(=O)Cn2c(-c3ccccc3)cc(C(C)=O)c2C)c1	-8.4	0.2	7.7	nt	nt	-2.9
COC(=O)C1CN(Cc2ccc(F)cc2)CCS(=O)(=O)N1Cc1ccc(OC)cc1 (stereo not drawn)	-6.9	-0.1	6.9	nt	nt	-4.4
CC(C)CCN(C(=O)c1csnn1)C(C(=O)NC1CCCCC1)c1ccc(F)cc1 (stereo not drawn)	-0.6	0.3	0.2	1.4	2.7	0.3
O=C(Nc1ccc2nc(-c3ccco3)[nH]c2c1)c1cccs1	-3.9	-0.8	2.3	-0.6	12.8*	-0.3
Cc1ccc(NC(=O)c2ccc(Cl)c(S(=O)(=O)NCC3CCCO3)c2)c(O)c1 (stereo not drawn)	-4.6	-0.2	7.0	62.0*	-6.1	-3.0
Cc1cc(N2CCNC[C@H]2C)ccc1N1CCN(Cc2ccccc2)[C@H](C)C1	-10.0	0.9	5.9	nt	nt	-5.4
CC(C)(C)c1ccc(OCC(=O)N/N=C/c2cc(Br)ccc2OC(=O)c2ccco2)cc1	-1.0	0.1	2.7	0.6	22.8*	2.7
CCCOc1ccc(C(=O)NNC(=S)NC(=O)c2cc(-c3ccc(Cl)cc3)nc3ccccc23)cc1	2.8	-0.1	16.2	24.3	13.6*	-3.4
SMILES	ADAM10 inh	proKLK7 act	rCAG RNA binder	AHR act	NR3A LBD binder	ADAM17 inh
C/C(=N\NC(N)=S)c1ccc(-n2ccnc2)cc1	7.6	0.0	4.7	112.7*	-0.8	-2.0
COc1ccccc1NC(=O)c1cc([N+](=O)[O-])ccc1N1CCOCC1	-5.1	0.2	-5.3	59.7*	3.0	-0.7
CNC(=O)c1[nH]cnc1C(=O)Nc1cccc(Cl)c1	8.8	0.5	0.2	54.8*	-0.5	2.9
Cc1cc(C)cc(NC(=S)NC(=O)C2CC2)c1	-6.4	0.0	0.1	58.1*	2.3	-1.0
Cc1ccccc1OCC(=O)NS(=O)(=O)c1ccc(Cl)cc1	3.1	0.4	2.6	-0.7	-0.3	-2.4
O=C(NCCCN1CCOCC1)c1ccc(Sc2ccc(Br)cc2)c([N+](=O)[O-])c1	2.3	0.0	1.8	8.7	0.9	-2.9
C[C@@H]1CN([C@@H](C)CO)C(=O)CCCn2cc(nn2)CO[C@H]1CN(C)C(=O)Cc1ccccc1	-9.8	0.0	-2.1	nt	nt	-7.0
CC(/C=N/NC(=O)c1ccc(Br)cc1)=C\c1ccccc1	2.6	-1.2	3.4	1.3	23.3*	-3.1

Source: PubChem
